Source: PubChem BioAssay (NCI)
The panel holds about 83,000 compounds, 20% with a hit somewhere; the sample as a whole holds those more often.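 Results are percent growth after 48 hours of single-concentration exposure. 100 means growth as in untreated cells, lower positive values show inhibition; negative values down to -100 show cell death.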 Unmarked numbers belong to inactive results. The source made the active and inactive calls.

Tested on: HS 578T breast
Test: NCI-60 one-dose screen, 48 h (100 = growth as untreated, 0 = no growth, -100 = all killed)
Conditions: 10 µM unless noted
Procedure: Growth inhibition of the HS 578T human tumor cell line is measured as a screen for anti-cancer activity. Cells are grown in 96 well plates and exposed to the test compound for 48 hours. Compounds are tested at a single concentration, which is 10^-5 M for most compounds. The reported endpoint is percent growth (GI% or GIPRCNT), where numbers from 0 - 100% represent growth inhibition, and numbers from -100% - 0 represent cell death. For example, a value of 40 represents 60% growth inhibition. A value of 0 means no net growth occurred over the course of the experiment. A value of -40 indicates 40% of cells at the beginning of the experiment died by the end of the experiment. A value of -100 means all cells are dead at the end of the experiment.
NCI-60 Human Tumor Cell Lines Screen was performed using the standard one-dose NCI protocol, which is described in more detail at https://dtp.cancer.gov/discovery_development/nci-60/default.htm.
Compounds with GIPRCNT values below 10 were considered active. Activity score was based on GIPRCNT using the following formula: […]
Score is 0 for GIPRCNT values of 100 or above, 50 for GIPRCNT values of 0, and 100 for GIPRCNT values of -100.

Structure (SMILES) | growth
COc1ccc([C@H]2[C@@H](F)C(=O)N2c2cc(OC)c(OC)c(OC)c2)cc1F | 25.5%
CCOC(=O)c1ccc(Nc2ncnc3ccc(NC(=O)c4ccccc4)cc23)cc1 | -95% (active)
COC1=CC2C=C(C3N(c4ccccc4)NC(=O)[C@@H]4CCCN34)C(=O)NC2C=C1 (stereo not given in full) | 99%
COc1cc2cc(c1Cl)N(C)C(=O)C[C@H](OC(=O)[C@H](C)N(C)C(=O)CCS)C[C@]1(C)O[C@H]1[C@H](C)[C@@H]1C[C@@](O)(NC(=O)O1)[C@H](OC)/C=C/C=C(\C)C2 | 20.9%
O=C(Nc1ccc2ncnc(Nc3cccc(C(F)(F)F)c3)c2c1)c1cccs1 | 103%
COc1cc(/C=C/CO)cc(OC)c1O[C@@H]1O[C@H](CO)[C@@H](O)[C@H](O)[C@H]1O | 96.4%
Cc1ccc(C(=O)/C(=C/c2ccc([N+](=O)[O-])cc2)S(=O)Cc2ccccc2)cc1 (stereo not given) | -2.56% (active)
CN1CCN(CC#CCOC(=O)CNC(=O)[C@]23CCC(C)(C)C[C@H]2C2=CC[C@@H]4[C@@]5(C)CC[C@H](O)C(C)(C)[C@@H]5CC[C@@]4(C)[C@]2(C)CC3)CC1 | 95.5%
CC(=O)ON1CCCC(P(=O)(OCOC(=O)C(C)(C)C)OCOC(=O)C(C)(C)C)C1=O (stereo not given) | 1.28% (active)
C=C1C(=O)O[C@H]2[C@H]1CC/C(COC(=O)NCc1nc3ccccc3[nH]1)=C\CC[C@@]1(C)O[C@@H]21 | 102%
CC[C@H](Nc1ncnc2nc[nH]c12)c1nc2cccc(CC(=O)c3ccc(C(=O)NO)cc3)c2c(=O)n1-c1ccccc1 | 72%
O=CN1N=C(c2ccc(Cl)cc2)CC1c1cccc(Nc2ccnc3cc(C(F)(F)F)ccc23)c1 (stereo not given) | 87.7%
C=C1C(=O)O[C@H]2[C@H]1CC/C(COC(=O)Nc1nc3ccccc3[nH]1)=C\CC[C@@]1(C)O[C@@H]21 | 94.5%
CCOC(=O)C1=C(C)n2nc(CC#N)c(C#N)c2NC1c1ccc(Cl)cc1 (stereo not given) | 106%
O=[N+]([O-])c1ccc(Oc2ccc(-c3ccccc3)cc2)cc1 | 93.2%
Cc1nnc(/N=C2\NC(=O)/C(=C/c3ccc(N(C)C)cc3)S2)s1 | 85.6%
COc1cc(C2CC(c3ccc(Nc4nc(NCCO)nc(NCCO)n4)cc3)=NN2c2cc(Cl)cc(Cl)c2)cc(OC)c1OC (stereo not given) | -14.5% (active)
CN(C)C1=NCCN1 | 106%
C=C(C)[C@@H]1CC[C@]2(C(=O)OCCOCCOCC[P+](c3ccccc3)(c3ccccc3)c3ccccc3)CC[C@]3(C)[C@H](CC[C@@H]4[C@@]5(C)CC[C@H](C)C(C)(C)[C@@H]5CC[C@]43C)[C@@H]12 | -39.2% (active)
COC(=O)CCc1n(Cc2ccc3ccccc3c2)c2ccccc2[n+]1Cc1ccc2ccccc2c1 | 25%

Structure (SMILES) | growth
COC(=O)c1ccc(NC(=O)CSc2nc(-c3ccc(F)cc3)nc3ccccc23)cc1 | 82.8%
CC(C)NS(=O)(=O)c1cccc(-c2ccc3c4c(n(CCCN(C)C)c(=O)c3c2)-c2ccccc2C4=O)c1 | 99.8%
O=C1CCC23OC(c4ccccc4N12)C(O)C(O)C3O (stereo not given) | 105%
N#Cc1ccc(N2Cc3cc(Cl)ccc3OC3=C2C(=O)N(Cc2ccc(F)cc2)C3=O)cc1 | 27%
C#C[C@@]1(O)[C@@H](CO)O[C@@H](n2cc(Cl)c3c(N)ccnc32)[C@@H]1O | 102%
C1=CC2=CC=C3C=CC=C4C(c5nc6c7ccccc7c7ccccc7c6[nH]5)=CC(=C1)C2C34 (stereo not given) | 93.9%
C/C(=N/Nc1nc2ccccc2n1C)c1ccccn1 | 44.5%
Cc1nc2sc(C(=O)Nc3ccccc3)c(N)c2cc1C(C)O (stereo not given) | 44.9%
O=C(/C(=C/c1ccc([N+](=O)[O-])cc1)SCc1ccccc1)c1ccc(Cl)cc1 | 75.7%
c1ccc2nc(N3CCOCC3)c(N3CCCCC3)nc2c1 | 96.9%
CCOC(=O)c1c(C)nc2c(c1N)/C(=C/c1cccs1)C(=O)N2c1ccc(OC)cc1 | 25%
CCCn1cc(/C=N\N=C2\C(=O)Nc3ccc(C)cc32)c2ccccc21 | 74%
O=C1c2ccccc2C(=O)c2c1oc1c2c(=O)[nH]c2ccccc21 | 88.3%
Nc1ccc(C(=O)Nc2cccc(C(=O)Nc3ccc4c(O)c(N=Nc5ccc(N=Nc6ccc(S(=O)(=O)O)cc6)cc5)c(S(=O)(=O)O)cc4c3)c2)cc1 | 106%
C=C(C)[C@@H]1CC[C@]2(C(=O)N3CCN(C)CC3)CC[C@]3(C)[C@H](CC[C@@H]4[C@@]5(C)C/C(=C/c6ccco6)C(=O)C(C)(C)[C@@H]5CC[C@]43C)[C@@H]12 | 66.4%
O=C1CCc2ccccc2N1 | 103%
COc1cc(-c2csc(NC(=O)Nc3cc(Cl)cc(Cl)c3)n2)cc(OC)c1OC | -18.2% (active)
CCCCCCCCCCCCCC1=NCC[N+]1(CCO)Cc1ccccc1 (stereo not given) | -36.5% (active)
Cc1ccccc1NC(=O)c1sc2nc(C)c(C(C)O)cc2c1N (stereo not given) | 53.3%
CCOC(=O)c1sc(/N=C2\NC(=O)/C(=C/c3ccc(N4CCN(C)CC4)cc3)S2)nc1C | 107%
